# Source: PubChem BioAssay AID1159580 (chemical genetic matrix, 2015)
# Out of some 5,500 compounds screened, about 2,000 (36%) were called active. Another 18% or so got no clear call; they are omitted. The list shows a part of the results. A number with no mark means an inactive call. Cut-off read from the data, not from the text of the source: active = normalized growth mostly below about 0.91 (no sharp cut-off); inconclusive = no clear call, values can overlap the other calls; inactive = mostly above about 0.92.
# Test: chemical genetic growth profiling, strain panel (AID 1159580);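 note: tested at 20 µM; growth read once vehicle control cultures reached saturation at 30 °C; 1 = growth at the plate median or of vehicle wells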
# Conditions: growth OD
# [1] = S. cerevisiae deletion strains, locus YAL013W, strain DEP1, stronger effect = lower value
# [2] = S. cerevisiae deletion strains, locus YBR229C, strain ROT2, stronger effect = lower value
# [3] = S. cerevisiae deletion strains, locus YDL101C, strain DUN1, stronger effect = lower value
# [4] = S. cerevisiae deletion strains, locus YDL134C, strain PPH21, stronger effect = lower value
# [5] = S. cerevisiae deletion strains, locus YDR150W, strain NUM1, stronger effect = lower value
# [6] = S. cerevisiae deletion strains, locus YEL061C, strain CIN8, stronger effect = lower value
# [7] = S. cerevisiae deletion strains, locus YGR078C, strain PAC10, stronger effect = lower value
# [8] = S. cerevisiae deletion strains, locus YHR030C, strain SLT2, stronger effect = lower value
# [9] = S. cerevisiae deletion strains, locus YHR087W, strain rtc3, stronger effect = lower value
# [10] = S. cerevisiae deletion strains, locus YJR043C, strain POL32, stronger effect = lower value
# [11] = S. cerevisiae deletion strains, locus YJR075W, strain HOC1, stronger effect = lower value
# [12] = S. cerevisiae deletion strains, locus YLR039C, strain RIC1, stronger effect = lower value
# [13] = S. cerevisiae deletion strains, locus YLR058C, strain SHM2 (second series), stronger effect = lower value
# [14] = S. cerevisiae deletion strains, locus YLR085C, strain ARP6, stronger effect = lower value
# [15] = S. cerevisiae deletion strains, locus YLR262C, strain YPT6, stronger effect = lower value
# [16] = S. cerevisiae deletion strains, locus YML094W, strain GIM5, stronger effect = lower value
# [17] = S. cerevisiae deletion strains, locus YMR219W, strain ESC1, stronger effect = lower value
# [18] = S. cerevisiae deletion strains, locus YMR263W, strain SAP30, stronger effect = lower value
# [19] = S. cerevisiae deletion strains, locus YNL153C, strain GIM3, stronger effect = lower value
# [20] = S. cerevisiae deletion strains, locus YNL298W, strain CLA4 (second series), stronger effect = lower value
# [21] = S. cerevisiae deletion strains, locus YNL322C, strain KRE1, stronger effect = lower value
# [22] = S. cerevisiae deletion strains, locus YNR030W, strain Alg12, stronger effect = lower value
# [23] = S. cerevisiae deletion strains, locus YOL006C, strain TOP1, stronger effect = lower value
# [24] = S. cerevisiae deletion strains, locus YPL241C, strain CIN2, stronger effect = lower value
# [25] = S. cerevisiae deletion strains, locus YPR135W, strain CTF4, stronger effect = lower value
compound,measurement,setting,value
C=Cc1c(SC)sc(C(=O)O)c1C,normalized growth,[1],0.869 (active)
same,normalized growth,[2],0.766 (active)
same,normalized growth,"S. cerevisiae deletion strains, locus YCL061C, strain MRC1, stronger effect = lower value",0.746 (active)
same,normalized growth,[3],0.705 (active)
same,normalized growth,[4],1.01
same,normalized growth,[5],0.869
same,normalized growth,[6],0.999
same,normalized growth,[7],0.794 (active)
same,normalized growth,[8],1.05
same,normalized growth,[9],0.761 (active)
same,normalized growth,"S. cerevisiae deletion strains, locus YJL187C, strain SWE1, stronger effect = lower value",1.05
same,normalized growth,[10],0.807 (active)
same,normalized growth,[11],0.636 (active)
same,normalized growth,[12],0.795
same,normalized growth,[13],0.889 (active)
same,normalized growth,[14],1.05
same,normalized growth,[15],0.776 (active)
same,normalized growth,[16],1.01
same,normalized growth,[17],0.804 (active)
same,normalized growth,[18],0.869 (active)
same,normalized growth,"S. cerevisiae deletion strains, locus YNL128W, strain TEP1, stronger effect = lower value",1.04
same,normalized growth,[19],0.771 (active)
same,normalized growth,[20],1.02
same,normalized growth,[21],0.865 (active)
same,normalized growth,[22],0.979
same,normalized growth,[23],1.07
same,normalized growth,[24],0.966
same,normalized growth,[25],1.1
N#CCCC1(CCC#N)c2ccccc2-c2ccccc21,normalized growth,[1],0.99
same,normalized growth,[2],1.02
same,normalized growth,[3],1.03
same,normalized growth,[4],1.02
same,normalized growth,[5],1.01
same,normalized growth,[6],1.01
same,normalized growth,[7],1.01
same,normalized growth,[8],1.05
same,normalized growth,[9],1.03
same,normalized growth,[10],1.01
same,normalized growth,[11],1.01
same,normalized growth,[12],1.06
same,normalized growth,[13],1.01
same,normalized growth,[14],1.03
same,normalized growth,[15],1.01
same,normalized growth,[16],1.03
same,normalized growth,[17],1.03
same,normalized growth,[18],1.02
same,normalized growth,[19],1.04
same,normalized growth,[20],1.01
same,normalized growth,[21],1.01
same,normalized growth,[22],1
same,normalized growth,[23],1.08
same,normalized growth,"S. cerevisiae deletion strains, locus YPL055C, strain LGE1, stronger effect = lower value",1.03
same,normalized growth,[24],1.01
same,normalized growth,[25],1.11
same,normalized growth,"S. cerevisiae strains, strain wild type, stronger effect = lower value",1.03
